Data reported in PubChem BioAssay (NCATS).
Inconclusive results are not listed. Calls of active or inactive are those of the source. Unless noted, calls follow the shape of the dose curve; as a rule, active = well fitted curve in the direction sought with a large enough effect; inconclusive = small, poorly fitted or top-dose-only effect, or another doubt; inactive = no such curve, though single readings can be large; an effect the other way counts as inactive or inconclusive.

Key:
[1] = qHTS Assay for Lipid Storage Modulators (AID 1519); conditions: Drosophila S3 cells, BODIPY lipid droplet/cell ratio, laser cytometry; measured here: lipid channel max response; cells loaded with oleic acid
Method in brief: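 Cells seeded at 5,000 per well were treated with compounds over a concentration series and loaded with oleic acid (400 uM, as added). Lipid droplet fluorescence (488 nm excitation, 500-530 nm channel) was read by laser-scanning cytometry and normalized to 20 uM Triacsin C.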

[2] = biological target: DNA repair nuclease/redox regulator APEX1 (Homo sapiens) (UniProt P27695); assay: qHTS Validation Assay for Inhibitors of the Human Apurinic/apyrimidinic Endonuclease 1 (APE1) (AID 1705;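 also: TAMRA fluorescence gain over two minutes as APE1 cuts a quenched THF abasic duplex; series mostly up to about 57 µM; % is scaled to controls: 0 for no effect and ±100 for the full control effect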)
Method in brief: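 Fluorogenic double-stranded THF abasic-site substrate (5'-TAMRA/3'-BHQ-2), 50 nM final. Enzyme preincubated with compound 15 min at room temperature, then substrate added. Kinetic fluorescence (ex 525/em 598 nm) read three times at 60 s intervals; activity taken as third-minus-first read difference.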

[3] = Counterscreen for APE1 Inhibitors: Fluorescent Dye Displacement Validation Assay (AID 1707);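 also: plate controls were ThO with dsDNA and no compound for no effect and ThO without dsDNA for full effect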
Method in brief: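 Thiazole Orange displacement from dsDNA: 250 nM ThO with 50 nM TAMRA-labelled abasic-site (tetrahydrofuran) duplex in 50 mM Tris-HCl pH7.5, 50mM NaCl, 2 mM MgCl2, 0.01% Tween-20. Loss of endpoint fluorescence (ex 480 nm, em 540 nm) flags DNA binders.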

[4] = biological target: Endonuclease 4 (Escherichia coli (strain K12)) (UniProt P0A6C1); assay: Counterscreen for APE1 Inhibitors: qHTS Validation Assay for Inhibitors of Endonuclease IV (AID 1708); also: % is scaled to controls: 0 for no effect and ±100 for the full control effect
Method in brief: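 E. coli EndoIV at 2 nM final, preincubated 15 min at room temperature with compound, then 50 nM TAMRA/BHQ-2 THF abasic-site duplex added. Buffer: 50 mM Tris-HCl pH 7.5, 50 mM NaCl, 2 mM MgCl2, 1 mM DTT, 0.01% Tween-20. Kinetic fluorescence increase, third minus first read.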

[5] = qHTS for differential inhibitors of proliferation of Plasmodium falciparum line 7G8 (AID 1815);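 also: parasite growth measured after three days of incubation; plate controls were vehicle wells for no effect and reference inhibitor wells for full effect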
[6] = qHTS for differential inhibitors of proliferation of Plasmodium falciparum line GB4 (AID 1816); conditions: Potency: Plasmodium falciparum GB4 proliferation inhibition;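 also: parasite growth measured after 72 h incubation; 0% = vehicle DMSO and -100% = reference inhibitor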
[7] = qHTS for differential inhibitors of proliferation of Plasmodium falciparum line D10 (AID 1877);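 also: parasites grown with compound for 72 h before DNA staining; plate controls were vehicle wells for no effect and reference inhibitor wells for full effect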
[8] = qHTS for differential inhibitors of proliferation of Plasmodium falciparum line Dd2 (AID 1882); conditions: Potency: Plasmodium falciparum Dd2 proliferation inhibition;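 also: series mostly up to about 29 µM; plate controls were DMSO vehicle for no effect and 0.29 µM artemisinin for full effect; nearly all actives have a fitted effect of over 65% in size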
Method in brief: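 Dd2-infected erythrocytes (0.3% parasitemia, 2.5% hematocrit final) incubated with compound 72 h at 37 C, 5% CO2; lysed with saponin/Triton buffer containing SYBR Green I, incubated overnight in the dark, then read by fluorescence (485/535 nm). Normalized to 0.29 uM artemisinin and DMSO.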

[9] = biological target: Ferritin light chain (Equus caballus) (UniProt P02791); assay: qHTS Validation Assay for Identification of Novel General Anesthetics (AID 2323); also: series mostly up to about 77 µM; % is scaled to controls: 0 for no effect and ±100 for the full control effect
Method in brief: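 Horse-spleen apoferritin (10 uM) in PBS with 50% saturated 1-aminoanthracene; compounds pin-transferred, 10 min at room temperature. Fluorescence read at 380/535 nm, normalized to free 1-AMA and 1-AMA/apoferritin values; four-parameter Hill fit.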

[10] = biological target: ATP-dependent DNA helicase Q1 (Homo sapiens) (UniProt P46063); assay: qHTS Validation Assay for Inhibitors of RecQ-Like Dna Helicase 1 (RECQ1) (AID 2353);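 also: plate controls were DMSO vehicle for no effect and enzyme-free control for full effect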
Method in brief: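 50 nM RECQ1T1 preincubated 15 min with compound in Tris pH 8.0 buffer with MgCl2, DTT, Tween-20 and 2.5 ug/ml poly(dI-dC); started with 200 nM TAMRA/BHQ-2 forked duplex and 2 mM ATP. Unwinding read as fluorescence (525/598 nm), two reads 2 h apart.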

[11] = biological target: RecQ-like DNA helicase BLM (Homo sapiens) (UniProt P54132); assay: qHTS Validation Assay for Inhibitors of Bloom's syndrome helicase (BLM) (AID 2364);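 also: plate controls were DMSO vehicle for no effect and enzyme-free control for full effect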
Method in brief: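 50 nM BLM preincubated 15 min at room temperature with compound in pH 8.0 Tris buffer containing 2.5 ug/ml poly(dI-dC); started with 200 nM TAMRA/BHQ-2 forked duplex and 2 mM ATP (final). Unwinding read as TAMRA fluorescence increase, two reads 2 h apart.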

[12] = Quantitative high throughput screen for delayed death inhibitors of the malarial parasite plastid, 96 hour incubation (AID 488745); also: series mostly up to about 29 µM; % is scaled to controls: 0 for no effect and ±100 for the full control effect; nearly all actives have a fitted effect of over 70% in size
Method in brief: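 Luciferase-expressing P. falciparum in erythrocytes (2% hematocrit, 0.1% parasitemia) incubated with compound for 96 h at 37 C, 5% CO2, in RPMI 1640 with 0.5% Albumax. Growth inhibition read as decreased luminescence.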

[13] = Quantitative high throughput screen for delayed death inhibitors of the malarial parasite plastid, 48 hour incubation (AID 488752); also: % is scaled to controls: 0 for no effect and ±100 for the full control effect; nearly all actives have a fitted effect of over 65% in size
Method in brief: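 Erythrocytes infected with firefly luciferase-expressing P. falciparum (2% hematocrit, 0.1% parasitemia) cultured with compound for 48 h at 37 C, 5% CO2, in RPMI 1640/0.5% Albumax. Growth inhibition read as loss of luminescence.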

[14] = biological target: M-phase phosphoprotein 8 (Homo sapiens) (UniProt Q99549); assay: qHTS Validation Assay for Inhibitors for MPP8 Chromodomain Interactions with Methylated Histone Tails (AID 488949); also: top concentration of the series differs between compounds; % is scaled to controls: 0 for no effect and ±100 for the full control effect; nearly all actives have a fitted effect of over 55% in size
Method in brief: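 MPP8 (50 nM) was pre-bound to 50 nM biotinylated H3(1-18)K9me3 peptide in PBS pH 7.4 with 0.01% Tween-20. Compounds were then added for 30 min at room temperature, and complex disruption was read by AlphaScreen with streptavidin donor and nickel-chelate acceptor beads.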

[15] = biological target: Transient receptor potential cation channel subfamily V member 1 (Homo sapiens) (UniProt Q8NER1); assay: HTS Assay for Compounds that Act as Enhancers of the Vanilloid Receptor 1 (AID 488979); also: 0% is about no effect
Method in brief: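 TRPV1 cells loaded with Fluo-8 calcium dye; compound added and Ca2+ signal (ex 480/em 520 nm) followed 3 min, then capsaicin at EC20 added and read 2 more min to detect enhancement.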

[16] = biological target: Thyrotropin receptor (Homo sapiens) (UniProt P16473); assay: qHTS Assay for Antagonists of the Thyroid Stimulating Hormone Receptor (AID 488980); also: series mostly up to about 58 µM; 0% is about no effect
Method in brief: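 TSHR-transfected HEK293 cells (2000/well) in HEPES-buffered HBSS with 70 uM RO 20-1724 were stimulated with 4 nM TSH (EC80, final) in the presence of compound. cAMP was measured by HTRF competition after lysis and 30 min at RT.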

[17] = biological target: Thyrotropin-releasing hormone receptor (Homo sapiens) (UniProt P34981); assay: qHTS for Small Molecule Agonists and Allosteric Enhancers of Human TRH Receptor: Validation Screen for Agonists (AID 493127;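 active = calcium activation more than 3 SD above the typical response in the agonist read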; also: 0% is about no effect); conditions: TRH receptor agonist cell assay; at 2 µM; stronger effect = higher value
Method in brief: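 TRHR cells loaded with fluo-8 calcium dye; FDSS kinetic fluorescence (Ex 480/Em 530) read at 1 s/cycle after 23 nL compound addition. Agonist-mode calcium response recorded before the 10 nM TRH (EC20) addition.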

[18] = Validation screen for small molecules that induce DNA re-replication in SW480 colon adenocarcinoma cells (AID 504364); also: 0% is about no effect
Method in brief: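 SW480 cells (250/well) exposed 48 h at 37 C, 5% CO2, then Hoechst-stained 40 min. Nuclear DNA content imaged by fluorescence scanning (405 nm excitation, 500-530 nm emission); re-replication scored as increased nuclei with elevated intensity.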

[19] = test system: Zika virus NS2B-NS3 protease; assay: Primary screen GU AMC qHTS for Zika virus inhibitors (AID 1347154);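 also: 0% = no-inhibitor control and -100% = no-enzyme control; nearly all actives have a fitted effect of over 70% in size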
Method in brief: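 Unlinked Zika NS2B hydrophilic domain–NS3 protease complex at 25 nM in 10 mM Tris-HCl pH 8.0, 0.01% Tween 20, with an AMC peptide substrate. Fluorescence change (340/450 nm) over 15 min at room temperature, normalized to controls, fitted to 4-parameter Hill.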

Sequence of M-phase phosphoprotein 8 (Homo sapiens) (Q99549 whole entry, looked up): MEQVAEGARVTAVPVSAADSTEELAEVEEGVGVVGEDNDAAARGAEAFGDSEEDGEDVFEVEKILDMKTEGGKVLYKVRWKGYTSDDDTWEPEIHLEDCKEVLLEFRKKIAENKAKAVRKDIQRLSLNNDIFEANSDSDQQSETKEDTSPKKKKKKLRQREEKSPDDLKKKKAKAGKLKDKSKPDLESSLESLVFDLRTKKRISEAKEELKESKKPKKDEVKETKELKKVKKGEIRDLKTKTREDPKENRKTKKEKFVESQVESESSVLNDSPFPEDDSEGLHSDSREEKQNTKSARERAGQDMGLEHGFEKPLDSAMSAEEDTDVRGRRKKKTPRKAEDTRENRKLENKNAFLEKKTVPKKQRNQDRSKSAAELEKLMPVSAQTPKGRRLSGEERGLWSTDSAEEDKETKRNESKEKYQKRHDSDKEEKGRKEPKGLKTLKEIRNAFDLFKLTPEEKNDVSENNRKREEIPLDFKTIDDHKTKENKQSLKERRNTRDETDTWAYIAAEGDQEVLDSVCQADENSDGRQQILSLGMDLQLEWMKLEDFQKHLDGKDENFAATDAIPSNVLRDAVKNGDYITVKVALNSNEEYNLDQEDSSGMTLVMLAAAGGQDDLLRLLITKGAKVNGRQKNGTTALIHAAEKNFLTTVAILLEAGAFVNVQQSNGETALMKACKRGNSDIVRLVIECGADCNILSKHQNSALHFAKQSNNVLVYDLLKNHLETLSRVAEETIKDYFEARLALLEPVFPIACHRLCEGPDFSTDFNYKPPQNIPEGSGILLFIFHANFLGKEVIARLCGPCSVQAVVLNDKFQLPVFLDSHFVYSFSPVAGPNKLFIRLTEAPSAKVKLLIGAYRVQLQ
Sequence of DNA repair nuclease/redox regulator APEX1 (Homo sapiens) (P27695 whole entry, looked up): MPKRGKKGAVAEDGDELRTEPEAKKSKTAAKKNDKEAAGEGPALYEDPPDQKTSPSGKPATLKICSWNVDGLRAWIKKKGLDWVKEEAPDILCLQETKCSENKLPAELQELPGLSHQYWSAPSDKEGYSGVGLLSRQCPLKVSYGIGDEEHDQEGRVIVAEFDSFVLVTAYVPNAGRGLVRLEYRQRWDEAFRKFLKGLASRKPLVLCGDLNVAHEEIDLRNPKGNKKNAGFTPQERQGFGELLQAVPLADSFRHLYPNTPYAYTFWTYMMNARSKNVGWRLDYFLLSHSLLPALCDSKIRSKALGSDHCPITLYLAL
Sequence of Transient receptor potential cation channel subfamily V member 1 (Homo sapiens) (Q8NER1 whole entry, looked up): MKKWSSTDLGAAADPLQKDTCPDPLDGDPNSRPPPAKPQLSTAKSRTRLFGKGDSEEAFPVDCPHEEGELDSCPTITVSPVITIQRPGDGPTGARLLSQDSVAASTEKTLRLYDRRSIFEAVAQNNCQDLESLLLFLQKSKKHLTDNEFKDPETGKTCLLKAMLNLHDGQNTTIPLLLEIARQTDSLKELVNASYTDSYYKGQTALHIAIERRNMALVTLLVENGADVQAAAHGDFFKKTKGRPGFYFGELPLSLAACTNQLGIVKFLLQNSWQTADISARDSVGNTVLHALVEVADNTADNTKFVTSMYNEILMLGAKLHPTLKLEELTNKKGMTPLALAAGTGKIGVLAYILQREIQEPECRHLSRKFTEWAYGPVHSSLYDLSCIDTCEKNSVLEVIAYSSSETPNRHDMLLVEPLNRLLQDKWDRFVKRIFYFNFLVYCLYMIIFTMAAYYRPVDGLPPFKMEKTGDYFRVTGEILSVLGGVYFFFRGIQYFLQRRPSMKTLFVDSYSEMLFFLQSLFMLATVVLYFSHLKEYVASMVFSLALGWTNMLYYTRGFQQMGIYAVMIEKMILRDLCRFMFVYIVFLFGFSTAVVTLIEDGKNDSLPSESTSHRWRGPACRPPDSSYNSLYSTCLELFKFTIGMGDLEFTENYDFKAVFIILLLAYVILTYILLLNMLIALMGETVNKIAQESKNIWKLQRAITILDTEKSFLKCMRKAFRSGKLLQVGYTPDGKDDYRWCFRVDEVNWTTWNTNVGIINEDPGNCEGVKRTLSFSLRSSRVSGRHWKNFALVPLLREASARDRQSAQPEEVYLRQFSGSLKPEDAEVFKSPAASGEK
Sequence of Ferritin light chain (Equus caballus) (P02791 2-175 limits assumed): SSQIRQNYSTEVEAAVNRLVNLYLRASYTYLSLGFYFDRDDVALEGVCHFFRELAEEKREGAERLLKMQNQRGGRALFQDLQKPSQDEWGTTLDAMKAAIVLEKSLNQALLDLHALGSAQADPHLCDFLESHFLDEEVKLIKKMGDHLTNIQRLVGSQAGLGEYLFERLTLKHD
Sequence of ATP-dependent DNA helicase Q1 (Homo sapiens) (P46063 whole entry, looked up): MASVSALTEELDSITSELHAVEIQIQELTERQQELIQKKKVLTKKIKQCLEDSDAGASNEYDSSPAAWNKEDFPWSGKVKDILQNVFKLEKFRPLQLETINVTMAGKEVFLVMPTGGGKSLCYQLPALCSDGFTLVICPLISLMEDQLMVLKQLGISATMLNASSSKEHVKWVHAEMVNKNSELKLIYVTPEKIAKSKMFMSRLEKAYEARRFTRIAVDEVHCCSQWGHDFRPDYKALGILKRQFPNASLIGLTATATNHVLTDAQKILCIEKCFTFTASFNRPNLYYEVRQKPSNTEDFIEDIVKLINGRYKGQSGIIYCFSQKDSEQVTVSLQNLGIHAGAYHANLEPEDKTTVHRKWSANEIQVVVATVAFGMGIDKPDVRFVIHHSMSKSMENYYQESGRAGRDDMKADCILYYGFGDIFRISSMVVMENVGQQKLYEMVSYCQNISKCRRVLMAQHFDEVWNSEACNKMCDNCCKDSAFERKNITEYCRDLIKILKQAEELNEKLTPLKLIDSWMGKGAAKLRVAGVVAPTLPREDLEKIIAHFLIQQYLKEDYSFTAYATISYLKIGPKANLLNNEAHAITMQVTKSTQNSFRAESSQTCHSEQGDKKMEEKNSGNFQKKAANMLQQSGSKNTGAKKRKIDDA
Sequence of Thyrotropin receptor (Homo sapiens) (P16473 whole entry, looked up): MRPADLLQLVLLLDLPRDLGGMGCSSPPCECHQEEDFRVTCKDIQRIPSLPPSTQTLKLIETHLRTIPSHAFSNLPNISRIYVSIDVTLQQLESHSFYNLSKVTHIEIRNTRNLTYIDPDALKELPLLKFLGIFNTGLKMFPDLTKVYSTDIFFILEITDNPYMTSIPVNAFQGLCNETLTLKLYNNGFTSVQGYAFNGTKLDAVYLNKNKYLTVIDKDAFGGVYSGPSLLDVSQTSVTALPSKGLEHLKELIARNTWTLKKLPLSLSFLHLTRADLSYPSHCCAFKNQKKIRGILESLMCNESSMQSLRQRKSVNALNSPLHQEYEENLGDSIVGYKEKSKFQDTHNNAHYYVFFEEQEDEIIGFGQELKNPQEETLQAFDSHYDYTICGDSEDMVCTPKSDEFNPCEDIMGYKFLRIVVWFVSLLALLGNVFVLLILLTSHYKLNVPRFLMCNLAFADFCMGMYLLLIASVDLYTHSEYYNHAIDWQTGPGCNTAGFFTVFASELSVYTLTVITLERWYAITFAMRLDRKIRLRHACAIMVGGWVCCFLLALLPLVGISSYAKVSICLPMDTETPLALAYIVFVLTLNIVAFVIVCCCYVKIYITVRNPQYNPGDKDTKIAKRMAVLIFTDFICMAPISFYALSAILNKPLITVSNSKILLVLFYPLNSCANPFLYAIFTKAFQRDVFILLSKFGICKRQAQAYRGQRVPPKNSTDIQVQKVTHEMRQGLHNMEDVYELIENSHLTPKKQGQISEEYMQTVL
Sequence of RecQ-like DNA helicase BLM (Homo sapiens) (P54132 whole entry, looked up): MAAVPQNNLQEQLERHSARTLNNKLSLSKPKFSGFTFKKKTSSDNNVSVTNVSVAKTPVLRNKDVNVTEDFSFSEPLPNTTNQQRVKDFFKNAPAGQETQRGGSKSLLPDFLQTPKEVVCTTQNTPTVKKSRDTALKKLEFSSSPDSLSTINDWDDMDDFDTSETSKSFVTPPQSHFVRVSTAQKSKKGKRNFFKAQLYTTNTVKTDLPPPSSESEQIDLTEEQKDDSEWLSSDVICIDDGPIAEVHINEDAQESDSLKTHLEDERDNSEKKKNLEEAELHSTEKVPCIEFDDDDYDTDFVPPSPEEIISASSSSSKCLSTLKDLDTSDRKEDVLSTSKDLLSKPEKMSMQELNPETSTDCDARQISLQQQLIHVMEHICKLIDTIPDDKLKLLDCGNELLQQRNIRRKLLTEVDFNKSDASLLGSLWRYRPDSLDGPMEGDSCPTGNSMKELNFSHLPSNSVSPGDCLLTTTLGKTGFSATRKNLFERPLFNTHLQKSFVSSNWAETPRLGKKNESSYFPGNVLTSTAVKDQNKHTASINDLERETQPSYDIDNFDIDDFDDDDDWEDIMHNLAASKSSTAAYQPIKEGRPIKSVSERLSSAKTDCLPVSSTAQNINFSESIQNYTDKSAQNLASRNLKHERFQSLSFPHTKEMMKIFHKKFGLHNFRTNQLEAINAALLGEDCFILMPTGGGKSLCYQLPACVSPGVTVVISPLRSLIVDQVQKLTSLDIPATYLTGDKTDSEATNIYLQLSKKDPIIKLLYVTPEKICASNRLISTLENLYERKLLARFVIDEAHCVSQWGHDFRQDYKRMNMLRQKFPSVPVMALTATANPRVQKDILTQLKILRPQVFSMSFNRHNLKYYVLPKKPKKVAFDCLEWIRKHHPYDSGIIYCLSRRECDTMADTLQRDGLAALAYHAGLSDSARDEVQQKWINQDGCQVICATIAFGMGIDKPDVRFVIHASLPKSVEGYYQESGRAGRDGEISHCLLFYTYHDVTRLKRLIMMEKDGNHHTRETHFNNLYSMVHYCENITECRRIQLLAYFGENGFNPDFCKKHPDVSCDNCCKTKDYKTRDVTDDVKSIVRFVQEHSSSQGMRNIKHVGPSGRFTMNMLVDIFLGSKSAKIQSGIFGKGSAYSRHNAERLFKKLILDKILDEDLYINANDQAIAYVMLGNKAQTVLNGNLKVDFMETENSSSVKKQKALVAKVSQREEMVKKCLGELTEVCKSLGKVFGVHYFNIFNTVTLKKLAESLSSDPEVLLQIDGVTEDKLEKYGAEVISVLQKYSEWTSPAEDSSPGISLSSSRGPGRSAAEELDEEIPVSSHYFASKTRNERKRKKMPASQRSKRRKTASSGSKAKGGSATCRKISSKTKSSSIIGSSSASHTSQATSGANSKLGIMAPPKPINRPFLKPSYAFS

Cn1cnc2c(NC3CCCC3)ncnc21
-21%: max response [1]
inactive: Potency [2] | Potency [3] | Potency [4] | Potency [5] | Potency [6] | Potency [7] | Potency [8] | outcome [9] | Potency [10] | Potency [11] | Potency [12] | Potency [13] | Potency [14] | outcome [15] | outcome [16] | activation [17] 0.875% | outcome [18] | Potency [19]
